The values below come from PubChem BioAssay (NCI).

Structures are written as SMILES. The panel holds about 83,000 compounds, 20% with a hit somewhere; the sample as a whole holds those more often.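 Cells were grown in 96-well plates and exposed to the test compound at a single concentration for 48 hours; results are reported as percent growth, with values below 10 considered active.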 Unmarked numbers belong to inactive results. Calls of active or inactive are those of the source.

What all share (assay): NCI-60 one-dose screen, 48 h (100 = growth as untreated, 0 = no growth, -100 = all killed)
Holding throughout (conditions): 10 µM unless noted

Experiment [1] deals with DU-145 prostate.
The test system of experiment [2] is MALME-3M melanoma.
Experiment [3] relates to MDA-MB-231 breast.
For experiment [4], the system named is RXF 393 renal.
Experiment [5] deals with SF-268 CNS.
The test system of experiment [6] is SF-295 CNS.
In experiment [7] the test system is SF-539 CNS.
The subject of experiment [8] is UACC-257 melanoma.
Experiment [9] deals with M14 melanoma.
The test system of experiment [10] is HCT-15 colon.
For experiment [11], the system named is HT29 colon.
Experiment [12] deals with SNB-75 CNS.
In experiment [13] the test system is SNB-19 CNS.
The test system of experiment [14] is U251 CNS.
Experiment [15] deals with PC-3 prostate.
The test system of experiment [16] is SK-MEL-5 melanoma.
Experiment [17] concerns UACC-62 melanoma.
Experiment [18] deals with LOX IMVI melanoma.
The test system of experiment [19] is SK-MEL-28 melanoma.

With `COc1ccc(/C=C(\C#N)c2cc(OC)c(OC)c(OC)c2)cc1`, the growth is -1.75% (active) in [1]; 69.1% in experiment [2]; 38.4% in [3]; 48.7% in experiment [4]; 27% in experiment [5]; 14.1% in experiment [6]. The growth was 8.76% (active) in experiment [7]; 65.7% in experiment [8]; 8.3% (active) in [9]; 15.2% in [10]; 6.29% (active) in experiment [11]; 30.3% in experiment [12]. Besides, the growth in [13] is 43%; in experiment [14] it was 15.4%; in experiment [15] it was 28%; in experiment [16], -37.4% (active); in experiment [17], 36.2%; in experiment [18] it was 27%. Moreover, in [19], the growth is 56.6%.
As to `CSc1ccc(/C=C2\C=C(CC(=O)NCc3ccc(C(=O)c4ccccc4)cc3)c3cc(F)ccc32)cc1`, the growth in experiment [1] was -34.3% (active); in experiment [2], 49.3%; in experiment [3], -7.54% (active); in experiment [4], -34.1% (active); in experiment [5] it was 1.28% (active); in [6], -20.2% (active). For the same compound, the growth is -36.2% (active) in experiment [7]; 55.2% in [8]; -33.2% (active) in experiment [9]; 5.88% (active) in experiment [10]; -15.1% (active) in [11]; -18.4% (active) in experiment [12]. Moreover, the growth in experiment [13] is 18.2%; in [14], -2.89% (active); in experiment [15] it was 12.4%; in experiment [16], -51.4% (active); in [17] it was 3.75% (active); in experiment [18] it was 5.66% (active). For the same compound, in [19], the growth was 18.2%.
As to `COc1ccc(/C=C/C(=O)CCC(=O)O)cc1OC`, the growth in experiment [1] is 111%; in [2], 102%; in experiment [3], 119%; in experiment [4] it was 116%; in experiment [5] it was 107%; in experiment [6], 104%. For the same compound, the growth is 101% in experiment [7]; 105% in experiment [8]; 101% in [9]; 115% in experiment [10]; 101% in [11]; 90.5% in experiment [12]. Also, the growth in experiment [13] was 111%; in experiment [14], 107%; in [16], 109%; in [17], 110%; in experiment [18], 99.7%; in experiment [19], 112%.
Consider `COc1ccc(C2NC(=O)c3cc4c(cc3N2)OCO4)cc1` (stereo not drawn), for which the growth in [1] was 7.04% (active); in experiment [2], 58.7%; in experiment [3], 31.3%; in experiment [4], -2.15% (active); in experiment [5], 39.6%; in [6] it was -14% (active). In addition, the growth in [7] was 8.24% (active); in [8], 65.8%; in experiment [9] it was -7.7% (active); in [10], 12.5%; in experiment [11] it was 5.16% (active); in experiment [12] it was 5.9% (active). Besides, the growth is 34% in [13]; 17.2% in [14]; 11.9% in experiment [16]; 25.3% in [17]; 39.9% in experiment [18]; 39.8% in [19].
Regarding `CC(C)(C)OC(=O)N1CCCN(CCNc2nccc(-c3c(-c4cccc(O)c4)nc4sccn34)n2)S1(=O)=O`, the growth was 85% in [1]; 17.9% in [2]; 84.3% in experiment [3]; 78.5% in experiment [4]; 110% in experiment [5]; 112% in [6]. Moreover, the growth in [7] was 104%; in experiment [8] it was 62.3%; in experiment [9], 16.7%; in experiment [10], 99.9%; in experiment [11], 56.7%; in experiment [12], 84%. Also, the growth is 126% in experiment [13]; 117% in experiment [14]; 85% in [15]; 86.9% in [16]; 12.1% in [17]; 32.3% in experiment [18]. Besides, in experiment [19], the growth is 45.4%.
As to `Cc1ccsc1C(=O)CC(=O)C(F)(F)C(F)(F)C(F)(F)F`, the growth was 112% in experiment [1]; 105% in experiment [2]; 96.6% in experiment [3]; 108% in experiment [4]; 107% in experiment [5]; 97.1% in experiment [6]. Moreover, the growth in [7] is 102%; in experiment [8], 108%; in experiment [9], 117%; in experiment [10], 111%; in experiment [11], 111%; in [12] it was 92.3%. In addition, the growth was 111% in experiment [13]; 103% in experiment [14]; 91.2% in experiment [15]; 109% in experiment [16]; 96.7% in experiment [17]; 97.8% in [18]. Also, the growth in [19] was 103%.
As to `CC(C)(C)c1nn(-c2ccccc2)c2c1C(=O)CSC(c1ccc3c(c1)OCO3)N2` (stereo not drawn), the growth was 104% in experiment [1]; 92% in experiment [2]; 98.6% in experiment [3]; 114% in experiment [4]; 92.5% in experiment [5]; 91.4% in [6]. Moreover, the growth in experiment [7] was 101%; in experiment [8], 130%; in [9], 91.3%; in experiment [10] it was 89.9%; in experiment [11], 100%; in experiment [12], 98.4%. For the same compound, the growth in experiment [13] was 101%; in [14] it was 107%; in [15], 84.4%; in experiment [16], 110%; in [17], 85.3%; in experiment [18], 87%. Also, the growth in experiment [19] was 109%.
In the case of `COc1cccc(-c2nc3sccn3c2-c2ccnc(NCCN3CCCN(C)S3(=O)=O)n2)c1`, the growth in experiment [1] was 74.2%; in experiment [2], 39.6%; in experiment [3], 84.9%; in experiment [4], 74.6%; in experiment [5], 103%; in [6], 96.8%. Also, the growth was 92.5% in experiment [7]; 84.7% in [8]; 29.2% in [9]; 68% in experiment [10]; 50.6% in experiment [11]; 62.5% in experiment [12]. The growth is 123% in [13]; 99.9% in experiment [14]; 87.2% in experiment [15]; 84.1% in [16]; 15.2% in experiment [17]; 45.2% in [18]. For the same compound, in experiment [19], the growth is 53%.
As to `COc1cccc(-c2nc3sccn3c2-c2ccnc(NCCN3CCCNS3(=O)=O)n2)c1`, the growth is 79.2% in experiment [1]; 24.2% in experiment [2]; 83.3% in experiment [3]; 76.7% in [4]; 94.7% in [5]; 106% in experiment [6]. Further, the growth in experiment [7] is 111%; in experiment [8] it was 65.4%; in experiment [9], 18%; in experiment [10], 97.1%; in experiment [11] it was 45.2%; in experiment [12], 88.4%. Moreover, the growth in experiment [13] was 127%; in experiment [14], 112%; in [16] it was 80.8%; in experiment [17], 9.99% (active); in experiment [18], 35%; in experiment [19], 44.1%.
